# Measurements as given in PubChem BioAssay (NCI).
# “And” between values parts separate entries of the source, which are not always exact repeats. Equal entries are not always repeated. The panel holds about 79,000 compounds, 15% with a hit somewhere; the sample as a whole holds those more often. Values without a mark were called inactive. The source made the active and inactive calls. Rule as the data show it: active = growth inhibition above about 70%; inactive = the rest.
# Legend:
# [1] = NCI Yeast Anticancer Drug Screen. Data for the rad50 strain (AID 155);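 also: 0% = growth of vehicle-only cultures of the same strain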; conditions: S. cerevisiae rad50 strain growth inhibition, active compounds read high; at 50.0 µM unless noted
# Method in brief: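 Cells are treated with compound, grown, and their growth is then scored against vehicle-only cultures of the same repair-deficient yeast strain.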
# [2] = NCI Yeast Anticancer Drug Screen. Data for the mec2-1 strain (AID 157); conditions: S. cerevisiae mec2-1 strain, active compounds read high; at 50.0 µM unless noted
# Method in brief: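 Yeast mec2-1 mutant treated with compound. Readout: growth inhibition vs vehicle controls.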
# [3] = NCI Yeast Anticancer Drug Screen. Data for the sgs1 mgt1 strain (AID 161);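 also: 0% = growth of cultures given vehicle only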; conditions: S. cerevisiae sgs1 mgt1 strain, active compounds read high; at 50.0 µM unless noted
# Method in brief: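 Inhibition of yeast growth, normalised to vehicle-treated controls, is reported for a strain bearing genetic alterations in DNA damage repair.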
# [4] = NCI Yeast Anticancer Drug Screen. Data for the cln2 rad14 strain (AID 165);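 also: 0% = growth equal to vehicle treated cultures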; conditions: S. cerevisiae cln2 rad14 strain, active compounds read high; at 50.0 µM unless noted
# Method in brief: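 cln2 rad14 yeast strain; compound exposure; growth inhibition read vs vehicle controls.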
# [5] = NCI Yeast Anticancer Drug Screen. Data for the bub3 strain (AID 167); conditions: S. cerevisiae bub3 mutant strain, active compounds read high; at 50.0 µM unless noted
# Method in brief: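 Part of a panel of yeast mutants defective in DNA damage repair or cell cycle regulation. Each strain is grown with compound, and inhibition is calculated relative to solvent-treated cultures.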
# [6] = NCI Yeast Anticancer Drug Screen. Data for the mlh1 rad18 strain (AID 175); conditions: S. cerevisiae mlh1 rad18 strain growth inhibition, active compounds read high; at 50.0 µM unless noted
# Method in brief: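 Yeast w/ defined DNA-repair lesions; compound exposure; growth vs vehicle controls → % inhibition.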
Compound,growth inhibition [1],growth inhibition [2],growth inhibition [3],growth inhibition [4],growth inhibition [5],growth inhibition [6]
Cc1ccc(C(CCC#N)OC(C)C)cc1 (stereo not given),0.95%,19.8%,25.1%,11.9%,3.15%,21.1%
N#Cc1c(C(F)(F)F)cc(-c2cccs2)nc1SC(C(=O)Nc1cc(C(F)(F)F)cc(C(F)(F)F)c1)c1ccccc1 (stereo not given),13.6%,-13.8%,9.5%,17.3%,9.1%,10.4%
CC(=O)NC(CCC(C)C)C(=O)O (stereo not given),-0.05%,25.2%,4.75%,-13.6%,15.6%,-7.35%
COc1ccc(C2=C(c3ccccc3)C(=O)C3(c4ccccc4)CC23c2ccc(OC)cc2)cc1 (stereo not given),-1.25%,17.6%,15.5%,1.85%,1.15%,4.7%
CCOC(=O)c1ccc(N=Cc2ccc(N(CCC#N)CCC#N)cc2)cc1,9.35%,1.65%,-7.25%,3.7%,-1.5%,-7.45%
CC(C)(C)C1CCC2(CC1)CCN(CCCN1CCOCC1)CC2,99% (active),98.4% (active),98.5% (active),97.3% (active),98.3% (active),97.8% (active)
CC(=O)CC(=O)Nc1ccc(OS(N)(=O)=O)cc1,-9.55%,-22.4%,1.95%,3.1%,2.3%,-15.2%
C/C(=N/NC(N)=O)C1CCc2ccccc2C1 (stereo not given),43%,-6.9%,3.2%,1.95%,7.8%,22.9%
CN(C)c1ccc(-c2c3ccccc3nc3ccccc23)cc1,-19.4% and -12.1%,9.35% and -6.05%,14.2% and -14.2%,0.05% and -26.1%,9.95% and -16.1%,-4.7% and 5.8%
COc1ccc(NC(=O)Nc2ccc(F)cc2)c(OC)c1,16.1%,4.9%,10.9%,13.9%,24.2%,7.45%
[CH3][Sn]([CH3])([S]P(=S)(c1ccccc1)c1ccccc1)[S]P(=S)(c1ccccc1)c1ccccc1,25.1%,31.7%,18.7%,-15.8%,19.1%,43.9%
CC(=O)c1ccc(N=CC2CCCCC2=O)cc1 (stereo not given),-8.35%,2.7%,17.1%,-30.1%,-2.9%,-13.9%
CCN(CC)C(=O)/C=C/c1ccccc1,-54.9%,-28.6%,-6.05%,-33.2%,1.7%,-14.8%
Brc1cccc(C=NC23CC4CC(CC(C4)C2)C3)c1,13.7%,-13.8%,12.4%,-52.1%,-13.3%,-4.6%
CCCCN(C#N)CCCC,3%,1.75%,27.6%,-97.3%,-16.1%,-32%
CCOc1ccccc1/C=C1\N=C(c2ccc([N+](=O)[O-])cc2)OC1=O,22.5%,21.2%,38.7%,25.5%,30.1%,31%
CC(C)(Br)C(Br)CCC(C)(Br)C(Br)CO (stereo not given),10.9%,-0.7%,-3.8%,-12.1%,0.55%,-1.3%
CC1C=NNC1=O (stereo not given),19.9%,-30.8%,23.5%,3.4%,-0.05%,4.5%

Compound,growth inhibition [1],growth inhibition [2],growth inhibition [3],growth inhibition [4],growth inhibition [5],growth inhibition [6]
O=S1(=O)CCC12CC1c3ccccc3C2c2ccccc21 (stereo not given),-6.1%,-6.05%,-11.6%,-2.85%,-11.1%,-6.85%
CC(C)N(C(=O)c1ccc(C(=O)N(c2ccccc2)C(C)C)cc1)c1ccccc1,-40.5%,-7.45%,-1.25%,36%,-3.45%,14.4%
CCN(CC)CCCNc1ncnc2c1C(c1ccccc1)c1ccccc1-2 (stereo not given),8.5%,-14.7%,1.7%,6%,-4.85%,-6.9%
CC1(c2nc3ccccc3[nH]2)CCC(C(N)=O)C(C)(C)O1 (stereo not given),1.5%,-13.2%,-19.8%,-2.55%,-16.9%,-10.6%
Cc1cc(=O)oc2nn(CCO)c(C)c12,-35.3%,-17.6%,-10.1%,-41.9%,-10.6%,-13.7%
CC(C)CC(Br)C(=O)NCC(=O)O (stereo not given),-25.1% and 5.2%,-55.1% and -6.55%,-27.9%,8.5%,-24.1%,-11% and -4.8%
CC(C)(C)SC(=S)SCC(=O)c1ccc(F)cc1,4.35%,-36.4%,8.65%,-10.4%,-1.65%,1.5%
Cc1cccc(C(=N)c2ccccc2Cc2cccc3ccccc23)c1C,51%,6.5%,66%,17.6%,68.5%,37.8%
O=C(NC1CCCCC1)/C(=C\c1ccccc1)NC(=O)c1ccccc1,-26.8%,-48.4%,-28.6%,0.05%,-6.8%,-27.4%
COc1ccc(N2C(N)=C(C#N)C(C#N)(C#N)C2c2cccc([N+](=O)[O-])c2)cc1 (stereo not given),8.8%,-5.05%,-2.05%,0.25%,-31.9%,79.7% (active)
CC(C)=C1C2CCC1C(CO)C2CO (stereo not given),4.95%,-8.45%,-13.5%,-102%,-2.4%,-15.7%
COC1OC(C)C(OC(=O)c2ccccc2)C(OC(=O)c2ccccc2)C1OC(=O)c1ccccc1 (stereo not given),16.2%,-3.45%,3.75%,-23.6%,1.95%,12.7%
CC(C)N(C(=O)c1ccccc1O)C(C)C,2.95%,-7.65%,6.55%,-7.7%,-4.4%,2%
CN(C)c1nc(S(C)(=O)=O)nc2nc(Cl)[nH]c12,6.2%,-13.6%,-0.85%,-7.1%,3.65%,-9.8%
Cc1ccc(C(=O)O)c(/C=C2\Cc3cc(C)cc(C)c3C2=O)c1,21.1%,14.8%,24.6%,16.6%,9.85%,29.7%
CCCCCCCCCCCCCCCCC(C(=O)O)C(O)(CC(=O)O)C(=O)O (stereo not given),2.8% and 41.7%,-14.7% and 16.6%,14.5% and 43.4%,-10.7% and 16.6%,-7.9% and 33.4%,7.25% and 31.6%
CC1CCC(c2cc(-c3ccccc3)n(-c3ccccc3)n2)CC1 (stereo not given),-6.25%,6.05%,-2.35%,-26.4%,-17.4%,-6.15%
